The structures appear in SMILES notation. Activity calls are given as the source filed them. Calls follow the shape of the dose curve; as a rule, active = well fitted curve in the direction sought with a large enough effect in the repeat runs; inconclusive = weak or mixed curves; inactive = flat fitted curve, though single readings scatter.

The experiment is described as follows: qHTS assay to test for compound auto fluorescence at 535 nm (green) in HepG2 cell free culture (AID 720686). As to conditions: Cell-free medium, green autofluorescence 485/535 nm; series mostly up to 91.3 µM. The text has this:
U.S. Tox21 Program National Center for Advancing Translational Sciences [NCATS] NIH Chemical Genomics Center [NCGC] U.S. Environmental Protection Agency [EPA] National Institutes of Environmental Health Sciences [NIEHS] National Toxicology Program [NTP] U.S. Food and Drug Administration [FDA] Tox21 Assay Overview: Compound auto fluorescence often interferes with screening of the compound library against various biological targets and signaling pathways. Some of these compounds may have fluorophoric properties. Such properties may interfere with the assay outputs resulting in false positives and/or negatives. To decrease such complications and ensure the compound activities are relevant in terms of biological response, the Tox21 10K compound library was screened for auto fluorescence. From the fluorophores used as reporter signals in our screening assays, the auto fluorescence equivalencies of compounds against three fluorophores have been evaluated: Triamterene, Fluorescein and Rose Bengal sodium for blue, green and red fluorescence, respectively. The fluorescence intensities were measured using Excitation/Emission wavelengths at 405/460nm, 485/535nm and 540/590nm for blue, green and red labels, respectively. This assay includes the green fluorescence data.
Tox21 Assay Protocol Summary: 5 uL of culture medium (MEM containing 10% FBS) per well was dispensed into black wall/clear bottom 1536-well plates using a Multidrop Combi Dispenser (ThermoFisher Scientific, Waltham, MA). After 23 nL compound or DMSO vehicle was transferred into assay plate by a pintool work station (Kalypsys, San Diego, CA), fluorescence intensities in the assay plates were measured by an Envision (PerkinElmer, Shelton, CT) plate reader using three labels for measuring blue, green and red fluorescence at […] 460, 535 and 590nm respectively.
Regarding `Nc1ccccc1[N+](=O)[O-]`, the molecule was called inactive. Next, `C[C@H]1C[C@@H]2[C@H]([C@@H](O)C[C@@]3(C)[C@H]2CC[C@]3(O)C(=O)CO)[C@@]2(C)C=CC(=O)C=C12`: “inactive”; `CCCSc1ccc2nc(NC(=O)OC)[nH]c2c1`: “inactive”. Next, `O=C(O)c1cc(C(=O)O)cc(S(=O)(=O)O)c1`: “inactive”. Next, `C[C@H]1C[C@H]2[C@@H]3CCC4=CC(=O)C=C[C@]4(C)[C@@]3(F)[C@@H](O)C[C@]2(C)[C@@]1(O)C(=O)CO`: “inactive”.

On to `CCCCC(CC)CO` (stereo not given), for which the molecule was called inactive. For the molecule `O=C(O)CCCC[C@@H]1SC[C@@H]2NC(=O)N[C@@H]21`, the outcome was inactive. The value for `CCCCCCCCCC` was “inactive”. Turning to `COCCCOc1ccnc(CS(=O)c2nc3ccccc3[nH]2)c1C` (stereo not given), the call was inactive. `C[Si](O[Si](C)(C)C)O[Si](C)(C)C`: the molecule was called inactive.

For the molecule `CCCCN(CCCC)CCCC`, the molecule was classed as inactive. The value for `CCCCC(CC)COC(=O)C(C#N)=C(c1ccccc1)c1ccccc1` (stereo not given) was “inactive”. The value for `Oc1cccc2ccccc12` was “inactive”; that for `CCCCC(CC)COC(=O)CCCCC(=O)OCC(CC)CCCC` (stereo not given) was “inactive”. For the molecule `CC1=C(C)S(=O)(=O)CCS1(=O)=O`, the call was inactive. Next, `O=C(O)c1cc(O)c(O)c(O)c1`: “inactive”; `Cc1ccc2oc(=O)ccc2c1`: “inactive”; `O=C(O)CCCCCCCCCCC(=O)O`: “inactive”. The value for `CC(=O)Nc1cccc(O)c1` was “inactive”; that for `CC(C)CC(=O)CC(C)C` was “inactive”.

Take `C=C(C)C(=O)Nc1ccc(Cl)c(Cl)c1`: the outcome was inactive.

Regarding `O=C(CC(C(=O)OC1CCCCC1)S(=O)(=O)O)OC1CCCCC1` (stereo not given), the call was inactive. Regarding `CC(C)(C)[C@@H](O)[C@@H](Cc1ccc(Cl)cc1)n1cncn1`, the call was inactive. Next, `Cc1cccc(O)c1`: “inactive”; `C=CCOC(=O)c1ccccc1C(=O)OCC=C`: “inactive”. For `CC(c1cc2ccccc2s1)N(O)C(N)=O` (stereo not given), the result was inactive.

As for `CCC(O)OCCCOC` (stereo not given), the molecule was classed as inactive. The value for `OC[C@H]1O[C@@](CO)(O[C@H]2O[C@H](CO)[C@@H](O)[C@H](O)[C@H]2O)[C@@H](O)[C@@H]1O` was “inactive”; that for `C=C(C)C(=O)OCCOCCOCCOC(=O)C(=C)C` was “inactive”; that for `CC(=O)CC(=O)Nc1ccccc1` was “inactive”. Next, `CC(O)COCC(C)O` (stereo not given): “inactive”; `CCCCCC1=CCCC1=O`: “inactive”; `COc1ccc(Nc2ccccc2)c(C)c1`: “inactive”.

For `ON=C1CCCCC1`, the call was inactive. For the molecule `CCc1ccc(CCOc2ccc(CC3SC(=O)NC3=O)cc2)nc1` (stereo not given), the result was inactive. The value for `CCc1cccc(C)c1N` was “inactive”; that for `CCCCCOC(C)=O` was “inactive”. Next, `c1ccc2scnc2c1`: “inactive”; `CCCC(C)=O`: “inactive”; `O=C(OCCOCCOC(=O)c1ccccc1)c1ccccc1`: “inactive”.

Values taken from PubChem BioAssay (Tox21).
